# Data: PubChem BioAssay AID1508607 (The Scripps Research Institute Molecular Screening Center, 2020)
# The campaign covered roughly 2,300 compounds. About 20 (0.9%) were called active. The sample holds actives, similar compounds and a random draw of the others, so the mix is not that of the screen.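 How the source made its calls: active means mean percent activation across replicates above the counterscreen hit cutoff of 9.17%; inactive means the rest.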
# Target: Glucose-dependent insulinotropic receptor (Homo sapiens) (UniProt Q8TDV5)
# Sequence (Q8TDV5 whole entry, looked up): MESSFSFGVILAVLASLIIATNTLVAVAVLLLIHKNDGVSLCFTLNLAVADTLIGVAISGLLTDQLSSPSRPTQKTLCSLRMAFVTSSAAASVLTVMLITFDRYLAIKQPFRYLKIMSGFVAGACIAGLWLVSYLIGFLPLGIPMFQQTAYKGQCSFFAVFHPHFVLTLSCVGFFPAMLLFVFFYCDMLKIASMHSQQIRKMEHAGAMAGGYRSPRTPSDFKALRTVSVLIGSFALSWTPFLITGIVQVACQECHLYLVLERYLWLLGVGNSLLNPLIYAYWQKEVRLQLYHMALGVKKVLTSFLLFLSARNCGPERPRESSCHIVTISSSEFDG
# Test: off-target GPR119 activation – cell-based, PathHunter beta-arrestin, luminescence, set 2, counter-screen for GPR151 activator project, confirmation (AID 1508607);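 further: 0% = median of sample wells and 100% = wells given EA reagent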
# Conditions: GPR119 PathHunter beta-arrestin cells, 90 min, at 11.2 µM, active compounds read high
row,Compound,activation
1,Cc1cccc(C)c1-n1nnnc1C1(NCCc2c(C)[nH]c3ccccc23)CCCCC1,-3.88% (inactive)
2,COc1ccc(CN2CCNCC2CCO)c(C)c1C (stereo not given),0.92% (inactive)
3,CCn1c(/C=C/C=C2\N(C)c3ccccc3C2(C)C)[n+](Cc2ccccc2)c2ccccc21,15.3% (active)
4,CC[n+]1c(/C=C/C=C2\N(C)c3ccccc3C2(C)C)n(-c2ccccc2)c2cc(Cl)ccc21,4.85% (inactive)
5,COc1ccc2[nH]c(C)c(CCNCc3ccc(OC(F)(F)F)cc3)c2c1,0.78% (inactive)
6,CC[n+]1c(/C=C/C=C2\N(C)c3ccccc3C2(C)C)n(-c2ccccc2)c2ccc(C)cc21,2.58% (inactive)
7,CCN1C(=O)c2ccccc2Sc2ccc(C(=O)N3CCC4(CC3)OCCO4)cc21,0.67% (inactive)
8,COc1cccc(C2N(c3ccccn3)C(=O)C3CCCN32)c1 (stereo not given),-1.97% (inactive)
9,O=C(NC(O)C(Cl)(Cl)Cl)c1ccccc1 (stereo not given),-0.61% (inactive)
10,O=C(NCc1ccc(Cl)cc1)C(Cl)(Cl)Cl,1.33% (inactive)
11,C[C@@H]1O[C@@H](O[C@H]2C[C@@H](O)[C@]3(CO)[C@H]4[C@H](O)C[C@]5(C)[C@@H](C6=CC(=O)OC6)CC[C@]5(O)[C@@H]4CC[C@]3(O)C2)[C@H](O)[C@H](O)[C@H]1O,18.4% (active)
12,CCc1ccc(NC(=O)CN2CC(c3ccccc3)CC2=O)cc1 (stereo not given),2.2% (inactive)
13,COCCN1C(=S)NC2c3cccc(OC)c3OC1(C)C2C(=O)OC (stereo not given),-2.57% (inactive)
14,C[C@H]1CC[C@@H]2[C@@H](C)[C@H]3[C@H](CC4[C@@H]5CC=C6CC(O[C@@H]7O[C@H](CO)C(O[C@@H]8O[C@@H](C)[C@H](O)[C@@H](O)[C@H]8O)[C@H](O)[C@H]7O[C@@H]7O[C@@H](C)[C@H](O)[C@@H](O)[C@H]7O)CC[C@]6(C)[C@H]5CC[C@@]43C)N2C1 (stereo not given in full),28.4% (active)
15,O=c1c2ccccc2nc(/C=C/c2ccccc2)n1-c1cccc(C(F)(F)F)c1,1.19% (inactive)
